Polio RdRp inh: poliovirus RNA polymerase inhibition | poliovirus polymerase elongation, fluorescence polarization; stronger effect = lower value | % elongation, % (compound at 16.7 µg/mL) | P03300 | 0.66% of 150,000 active; in the data active = % elongation below about 90%
MenB inh: blocks the Mycobacterium tuberculosis MenB enzyme | P9WNP5 | MenB enzyme assay, absorbance read-out | inhibition, % (no concentration beside the values) | 0.43% of 100,000 active | AID 540299; in the data active = inhibition above about 21%, passing the limit was not always enough
AID504770: E. coli YBA685 growth inhibition, screen for V. cholerae RctB inhibitors; E. coli YBA685 rctB-dependent plasmid, OD600 growth, 3 h; stronger effect = lower value; z-score (test concentration not listed); 0.27% of 130,000 active; AID 504770; in the data active = z-score below about -2, passing the limit was not always enough
MbtI inh: blocks the Mycobacterium tuberculosis siderophore enzyme MbtI; P9WFX0; purified MbtI enzyme, fluorescence intensity read-out; inhibition, % (test concentration not listed); 0.89% of 100,000 active; AID 493033; in the data active = inhibition mostly above about 56%, no sharp cut-off; inactive = mostly below about 77%
The depositor's hits bear a star; . = not tested or not shown; ! = not confirmed by another sample. Only some compounds are listed: those with a hit (about 1.4% of all), similar ones and a draw of the others.

SMILES	Polio RdRp inh	MenB inh	AID504770	MbtI inh
COc1ccccc1-c1noc(-c2ccccc2C(=O)NCc2ccco2)n1	105	-17	-0.45	59*
c1ccc(-c2cccc(-c3ccccn3)n2)nc1	113	.	-1.4	6
C=CCN(C(=O)CSc1nnc(CC)n2c1cc1oc(C)cc12)c1ccccc1	101	45*	0.05	3
COc1ccc(C(=O)N/N=c2/c(=O)c(=O)c3ccccc23)cc1	52*	-25	-0.2	-6
Nc1c(C(=O)Nc2ccccc2)nnn1Cc1ccccc1	98	-6	0.1	-40
COC(=O)COc1ccccc1O	103	.	0.55	-7
CCOc1ccc(N2C(=O)CC(N3CCCCC3CC)C2=O)cc1 (centres undefined)	103	9	-0.05	55*
CCC(C)N1C(=O)/C(=C\c2cnn(-c3ccccc3)c2)C(=O)NC1=S (centres undefined)	99	-30	-1.1	80*
CCC(=O)Nc1nc(-c2ccc(C)cc2C)cs1	.	.	2	.
O=C(CS(=O)(=O)Cc1ccccc1)Nc1ccccn1	101	36*	-0.1	7
CCn1cc2c(n1)-c1c(oc(C(=O)Nc3ccc(Br)cc3F)c1C)CC2	53*	.	.	.
O=c1[nH]c(NCCO)c(I)c(=O)[nH]1	.	.	-1.2	68*
Cc1scc(CN2CCOCC2)c1C	100	-5	0.25	-5
Cc1nc(-c2cccnc2)[nH]c(=O)c1CC1CC1	.	.	-3*	.
C[N+](C)(Cc1ccccc1)Cc1ccccc1	107	-8	-0.45	.
CN(C)S(=O)(=O)c1ccc2c(c1)C(=C(C#N)C#N)c1cc(S(=O)(=O)N(C)C)ccc1-2	102	-23	1.4	-14
CC(C)(C)OC(=O)N1CCC(c2nc3c(nnn3Cc3ccccc3Cl)c(=O)[nH]2)CC1	104	-17	0.35	-10
O=c1oc2c(O)c(O)cc3c(=O)oc4c(O)c(O)cc1c4c23	83*	-5	0.1	26
Cc1cccc(N2CCN(C(=O)Nc3cn(CC(C)C)c(=O)c4ccccc34)CC2)c1C	98	.	.	.
CC1=CC(c2ccccc2)=C(C#N)C(=S)C1CC(=O)c1cccs1 (centres undefined)	85*	-17	0.5	.
O=Nc1ccc(NNC(=O)c2ccccc2O)cc1	101	-414	-2.9*	46
Cc1ccc2nc(Nc3cccc(O)c3)c3nncn3c2c1	104	2	2.3	0
O=C1C(=Cc2ccccc2)C(=O)c2ccccc21	93	-96	0.85	95*
O=P1(N2CCC(Cc3ccccc3)CC2)CC=CC1	101	-13	-0.35	7
O=C(Sc1ccc(Cl)cc1)c1cnn(-c2ccccc2)c1C(F)(F)F	105	-21	-0.3	54*
SMILES	Polio RdRp inh	MenB inh	AID504770	MbtI inh
CCSc1nc(NC(C)C)nc(N2CCOCC2)n1	101	12	1.5	0
COc1ccc(OC)c(NC(=S)NCCN2CCOCC2)c1	102	-4	0.2	26
CCCOC(=O)c1c(NC(=O)C(C)Sc2nc(-c3ccccc3)cc(C(F)(F)F)n2)sc(C(=O)N(C)C)c1C (centres undefined)	99	.	.	.
CCOCCCn1c(SCC(=O)NC2(C#N)CCCCC2)nc2ccccc2c1=O	102	-13	0.6	15
CCN(CC)CCOC(=O)c1ccc(NC(=O)c2cc3cc(OC)ccc3oc2=O)cc1	102	.	.	.
CC(C)CNc1nc(-c2ccccc2)cs1	102	-50	-0.8	91*
Nc1nc2c(s1)CCc1c-2cnn1-c1ccccc1	42*	3	-0.65	.
CCCN(CCC)C(=O)Nc1cn(CC(C)C)c(=O)c2ccccc12	97	-24	0.3	120
Cc1ccc(-c2csc(-c3nnn(-c4ccc(C)c(C)c4)c3N)n2)cc1	27*	8	2.6	19
O=C1CC(Sc2ccc3ccccc3c2)C2COC1O2 (centres undefined)	84*	-59	0.3	.
NC(=O)CCNS(=O)(=O)c1ccccc1	.	-7	-0.4	-6
COc1ccc(N2CCN(CCN3CCCCC3)CC2)cc1	101	19	-0.1	9
O=c1[nH][nH]c(=S)n1C1CC1	99	38*!	1.6	71*
Nc1nc(SCC(=O)c2ccc(Cl)cc2)n[nH]1	.	.	-2.6*	.
NC1=Nc2cc(C(=O)O)ccc2Sc2ccccc21	.	.	-0.45	-13
Cc1ccc(S(=O)(=O)N(C)C)cc1	101	.	-0.55	-4
N#Cc1ccc(CSc2nnc(-c3cccs3)n2CC2CCCO2)cc1 (centres undefined)	107	-17	-2.5*	11
NNC(=O)c1cc2ccccc2[nH]1	100	4	-0.35	16
Nc1cc(-c2ccccc2)c2ccccc2n1	102	-15	-2.2*	.
CCn1c(COc2cccc(C)c2)nnc1SCC(=O)N1C(C)CCCC1C (centres undefined)	102	39*	-0.45	-5
CCOc1ccc(S(=O)(=O)N=C2C=CC(=O)C=C2)cc1	99	19	-0.9	93*
